G9a inh – inhibitors of human histone lysine methyltransferase G9a; G9a H3K9 monomethylation, AlphaScreen, 2 h; Potency, µM (top dose mostly 102 µM), for the others: top-dose activity, negative = inhibition, most hits filed as inhibitors; actives 8.8% (n = 350,000); further: potency means the concentration at half of the fitted maximal effect; nearly all actives have a fitted effect of over 75% in size
Target sequence (Q96KQ7 913-1193 limits assumed): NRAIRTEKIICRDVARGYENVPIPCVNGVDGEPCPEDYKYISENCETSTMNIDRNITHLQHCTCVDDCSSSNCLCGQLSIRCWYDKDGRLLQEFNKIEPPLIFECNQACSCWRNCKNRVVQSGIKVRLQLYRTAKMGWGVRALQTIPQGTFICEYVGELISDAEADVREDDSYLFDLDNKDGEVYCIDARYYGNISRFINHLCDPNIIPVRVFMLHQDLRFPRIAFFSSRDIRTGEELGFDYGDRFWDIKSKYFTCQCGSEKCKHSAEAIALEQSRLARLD
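Enzyme 20 nM + cpd, 15 min RT; add b-H3K9 pep 500 nM / SAM 20 uM; 2 h RT; anti-H3K9me1 Ab 0.5 ug/mL + SA donor / anti-rabbit acceptor beads 20 ug/mL each, 10 min; AlphaScreen read.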
CCT modulator – changes cytosolic chaperonin activity | purified chaperonin ATPase assay, HTRF ADP detection, 30 min | activity change, % (test concentration not listed), hits read low | actives 0.3% (n = 360,000) | AID 651819; in the data active means activity change below about -30%
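Nucleotide hydrolysis assay: TRiC at 20–40 nM final (set by batch activity) with 10 uM ATP, 30 min at 37 °C, in presence of 76 uM compound. Detection by competitive ADP HTRF, 30 min ambient.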
Mm-Cpn inhibitor – M. maripaludis TRiC chaperonin inhibition | purified Mm-Cpn ATPase, ADP Transcreener TR-FRET | Potency, µM (doses to about 76.9 µM), for the others: top-dose activity, negative = inhibition, usual class: inhibitors | actives 0.031% (n = 330,000); further: potency means the concentration at half of the fitted maximal effect; nearly all actives have a fitted effect of over 80% in size
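Purified archaeal chaperonin (25 nM final) was preincubated with compound for 10 min at 37°C, then ATP (10 uM final) was added for 30 min at 37°C in Tris pH 7.4/KCl/MgCl2/DTT buffer. ADP was quantified by HTRF Transcreener TR-FRET.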
PLK1 PBD block – PLK1 (human) polo-box domain binding inhibition; P53350; Plk1 PBD binding of FITC phosphopeptide, fluorescence polarization; Potency, µM, for inactives: max response, negative = inhibition, hits mostly inhibitors; actives 2.8% (n = 360,000); further: potency means the concentration at half of the fitted maximal effect; series mostly up to about 57 µM; nearly all actives have a fitted effect of over 65% in size
VDR inh – blocks the human vitamin D receptor. VDR-SRC2-3 peptide fluorescence polarization, 2 h. Potency, µM, for inactives: max response, negative = inhibition, actives largely listed as inhibitors. actives 0.93% (n = 400,000). AID 504847; further: potency means the concentration at half of the fitted maximal effect
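Fluorescence polarization assay of small-molecule disruption of VDR binding to coregulator peptide SRC2-3. Compounds and controls pin-transferred, then read after 2 h incubation at ambient room temperature.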
Sfp PPTase inh – Sfp phosphopantetheinyl transferase inhibition; Q9F4F7; Biochemical Sfp PPTase activity, qHTS; Potency, µM, for inactives: largest response in the series, negative = inhibition, actives largely listed as inhibitors; actives 3.5% (n = 310,000);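 further: the enzyme is Sfp with the accession as filed and its product quenches rhodamine fluorescence; potency means the concentration at half of the fitted maximal effect; 0% = enzyme reaction without inhibitor and -100% = no enzyme wells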
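Sfp 15 nM + cpd, 15 min RT; start w/ rhodamine-CoA 5 uM, BHQ-2-YbbR 12.5 uM (final); 50 mM Hepes pH 7.6, 10 mM MgCl2, 0.01% NP-40, 0.01% BSA; read 525/598 nm at 0 and 30 min.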
The depositor's hits bear a star; ? = inconclusive; . = not tested or not shown; ! = a repeat was not active; [ ] = another dose, or the depositor's remark. Rows were chosen to be rich in hits. Some 10% of all compounds tested hit in one or more screens of this group. Unless noted, the call rests on the fitted dose curve; in most records, active means well fitted curve in the direction sought with a large enough effect; inconclusive means small, poorly fitted or top-dose-only effect, or another doubt; inactive means no such curve, though single readings can be large; an effect the other way counts as inactive or inconclusive. Unless noted, on the % scale 0 is the no-effect control and ±100 the full control effect.

SMILES | G9a inh | CCT modulator | Mm-Cpn inhibitor | PLK1 PBD block | VDR inh | Sfp PPTase inh
Cc1ccc(NC(=O)C2CCCN(S(=O)(=O)c3cn(C(C)C)cn3)C2)c(C)c1 (stereo unspecified) | 12.1%[59 µM] | . | . | . | -4.7% | .
Cc1ccc(N=C2S/C(=C\c3cn(CC(=O)O)c4ccccc34)C(=O)N2C)cc1 | 79.4µM* | -1.4 | -0.4% | -24.5% | ? | -17.6%
Cc1ccc(NC(=O)c2ccc(=O)n(Cc3ccccc3C)c2)c(C)c1 | 5.0%[59 µM] | . | . | . | 3.3% | .
COc1ccc(CCN(Cc2ccccn2)C(=S)Nc2ccc(C)cc2)cc1OC | -35.3% | -0.7 | -24.2% | -18.8% | -2.0% | 3.7%
CC(=O)c1cccc(NC(=O)CCCN2C(=O)COc3ccc(C)cc32)c1 | -29.8%[59 µM] | . | . | . | -5.9% | .
CCOC(=O)c1c(-c2ccccc2)oc2ccc(O)c(CN3CCCC3)c12 | 44.7µM* | 1.1 | -4.3% | -6.0% | 40.7% | 1.3%
COCCNC(=O)c1ccc(Cn2c(SCC(=O)NC(C)C)nc3ccccc3c2=O)cc1 | 16.6%[59 µM] | . | . | . | -6.4% | .
NS(=O)(=O)c1ccc2c(c1)C1C=CCC1C(C1CC=CCC1)N2 (stereo unspecified) | ? | -0.8 | -0.7% | -24.5% | -1.6% | 20µM*
CC(=O)N1CCN(C(=O)CC2OC(=O)c3ccccc32)CC1 (stereo unspecified) | 39.8µM* | 0.4 | -1.5% | 26.7µM* | ? | -23.0%
Cn1cccc1-c1nc2ccccc2[nH]1 | 44.7µM* | 0.4 | -0.1% | 3.0% | -4.0% | 15.4%
O=C(NC(=S)N1CCCCCC1)c1ccccc1 | . | 2.0 | -2.5% | 2.5% | -2.4% | 1.8%
CNc1ncnc2c1ncn2[C@H]1C[C@H](OP(=O)(O)O)[C@@H](COP(=O)(O)O)O1 | 20µM*! | . | . | . | 2.6% | .
CN(C)c1ncc2nc(-c3cccs3)c(=O)n(CCC#N)c2n1 | 5.1%[0.501 µM] | . | . | . | 5.1% | -0.4%
CCC(C)n1c(S(=O)(=O)O)nc2ccccc21 (stereo unspecified) | 79.4µM* | -1.2 | 0.2% | -2.3% | 3.8% | -8.6%
CSc1ccc2c(c1)N(CC[C@H]1CCCCN1C)c1ccccc1S2 | 11.2µM* | . | . | . | 5.9% | 1.5%
COc1cc(Cl)c(NC(=O)c2cc3ccccn3n2)c(OC)c1 | 1.2%[59 µM] | . | . | . | 12.6% | .
CC(=O)N1CCN(C(=O)c2ccc(OC3CCN(Cc4ccccn4)CC3)cc2)CC1 | 70.8µM* | 1.2 | 1.1% | -7.8% | -1.8% | 9.1%
Cn1c(SCC(=O)c2ccc(O)c(O)c2)nnc1-c1cccs1 | . | 0.3 | -2.0% | -7.3% | -3.7% | -5.4%
CSCCC(NS(=O)(=O)c1ccc2c(c1)oc(=O)n2C)C(=O)NCc1ccc(F)cc1 (stereo unspecified) | 2.5%[59 µM] | . | . | . | -19.5% | .
CCSc1nnc(-c2ccc(S(=O)(=O)N3CCOCC3)cc2)n1CC1CCCO1 (stereo unspecified) | -20.2%[59 µM] | -2.0 | -0.5% | -6.7% | -9.8% | 19.4%
NC1(C(=O)O)CCCCC1 | 1.89µM*! | . | . | . | -5.8% | .
O=c1c2cc(Cl)ccc2[nH]c(=S)n1Cc1ccco1 | -50.4%[12.7 µM] | 0.3 | 2.5% | ? | 1.5% | -23.6%
S=c1[nH]nc(CSCCOc2ccc(Cl)cc2Cl)o1 | 20µM* | 2.7 | 1.0% | -22.7% | -22.8% | 2.3%
CCOc1ccccc1NC(=O)CN1C(=O)COc2ccc(S(=O)(=O)NC3CCCC3)cc21 | -26.1%[59 µM] | . | . | . | 1.9% | .
Cc1cccc(CSc2cn(CC(=O)N3CCOCC3)c3ccccc23)c1 | ? | -3.9 | -0.5% | -12.9% | -1.8% | -7.5%
COc1ccc2oc(/C=C/N(C)C)c(C(=O)c3ccc(Cl)cc3)c2c1 | 50.1µM* | -2.1 | -0.2% | -8.0% | 18.3% | -6.4%
CCn1c(CCC(=O)O)nc2cc(S(=O)(=O)N(C)C)ccc21 | -1.9% | -0.7 | 1.4% | -3.8% | 4.2% | 14.1%
CCOC(=O)N1CCN(Cc2ccc(O)c3ncccc23)CC1 | 0.794µM* | 0.4 | -7.7% | 26.7µM* | ? | 23.6%
CCc1cccc(NC(=O)CSc2ncc3c(n2)-c2cc(Cl)ccc2N(C)S3(=O)=O)c1 | -5.6%[59 µM] | . | . | . | 8.5% | .

Screening data (PubChem)
